Drawing on PubChem BioAssay AID488857 (Sanford-Burnham Center for Chemical Genomics, 2010), this text covers inhibition for 99 compounds.

The campaign covered roughly 1,400 compounds. About 560 (40%) were called active.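 How the source made its calls: active means mean inhibition over duplicate tests at 10 µM above 50%; inactive means the rest.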 So high a share suggests a set chosen from earlier hits. The list shows a part of the results.

A word on the inhibition: it is the percentage by which the read-out fell short of the control.

The assay can be described thus: ASC/caspase-1 reporter retest in S. cerevisiae at one dose, specificity check for NALP1 project (AID 488857). The settings on record: S. cerevisiae ASC/Caspase-1, beta-galactosidase luminescence, 24 h; at 10 µM; active compounds read high.
In the case of `COC(=O)c1ccc(C(=O)OC)c(NC(=O)CN2CCN(c3ccccc3OC)CC2)c1`, the inhibition was 49.2% (inactive).

In the case of `CCOC(=O)c1cc([N+](=O)[O-])c([N+](=O)[O-])cc1NC(C)=O`, the inhibition is 22.4% (inactive).

Regarding `O=S(=O)(/N=C/c1c(O)ccc2ccccc12)c1cccs1`, the inhibition is 20.6% (inactive).

In the case of `Clc1ccc(N2CCN(c3cnc4ccccc4n3)CC2)cc1`, the inhibition was 29.9% (inactive).

`COC(=O)/C=C/C(=O)Nc1cccc(C(F)(F)F)c1`: the inhibition was 60.1% (active).

Consider `CC(C)(C)c1ccc(/C=C/C(=O)c2ccc(NC3=NCCCS3)cc2)cc1`, for which the inhibition is 53.1% (active).

With `O=C(Nc1ccc(Br)c(Cl)c1)C1CC1`, the inhibition is 51% (active).

Consider `CCOC(=O)c1c(C)[nH]c(C)c1C(=O)COC(=O)c1cc2ccccc2cc1O`, for which the inhibition is 55.5% (active).

`O=C(Nc1ccc2c(c1)CCC2)c1ccccc1`: the inhibition is 71.7% (active).

Turning to `Cc1cc(C)cc(Cn2ncc(Cl)c(Cl)c2=O)c1`, the inhibition is 57.6% (active).

Regarding `O=[N+]([O-])/C(C(=C(Cl)Cl)N1CCN(Cc2ccccc2)CC1)=C1\NCCN1Cc1ccc(Cl)nc1`, the inhibition is 41.5% (inactive).

For the compound `CC(/C=N/NC(=O)CSc1ccccn1)=C\c1ccc(C(C)C)cc1`, the inhibition is 39% (inactive).

Turning to `CSc1ccc(/C=C/C(=O)c2ccc(NC(C)=O)cc2)cc1`, the inhibition is 75.5% (active).

Consider `COc1cc2nc(Cl)nc(N3CCN(C)CC3)c2cc1OC`, for which the inhibition is 30% (inactive).

`COc1cccc(/C=N/NC(=O)CCc2c(C)n[nH]c2C)c1`: the inhibition is 30.6% (inactive).

As to `CCC(C)C(=O)N1c2ccccc2C(=C2SC(C(=O)OC)=C(C(=O)OC)S2)C(=S)C1(C)C` (centres undefined), the inhibition was 51.8% (active).

On to `COC(=O)c1c(NC(=O)C2CCCO2)sc2c1CCC2` (centres undefined), for which the inhibition is 58% (active).

In the case of `CCN(CC)c1ccc(NC(=O)Cn2cc3c(n2)CCC(C)C3)c(C)c1` (centres undefined), the inhibition is 51.1% (active).

For `CCOC(=O)c1c(C)n(C)c2cc(-c3ccc(C)cc3)c(O)cc12`, the inhibition is 41.5% (inactive).

On to `CCN(C(=O)COC(=O)c1cccnc1Nc1cccc(C(F)(F)F)c1)C1CCS(=O)(=O)C1` (centres undefined), for which the inhibition is 29.9% (inactive).

Take `COc1ccc(OCCCC(=O)Oc2ccc(OC)cc2)cc1`: the inhibition is 50.5% (active).

For the compound `COC(=O)c1ccc(NC(=O)c2ccccc2N(C)S(=O)(=O)c2ccccc2)cc1`, the inhibition was 55.2% (active).

`O=P(CCCCCCCCCP(=O)(c1ccccc1)c1ccccc1)(c1ccccc1)c1ccccc1`: the inhibition is 47.2% (inactive).

In the case of `Cc1cccc(/C(N)=N/OC(=O)c2ccc(Cl)cc2Cl)c1`, the inhibition was 32.9% (inactive).

In the case of `Clc1ccc(CO/N=C2\CCCc3nonc32)c(Cl)c1`, the inhibition is 52.5% (active).

As to `CCCCNCCOCCOc1ccccc1-c1ccccc1`, the inhibition was 55.2% (active).

With `COC(=O)Cn1nc(-c2ccccc2)c2ccccc21`, the inhibition is 99.4% (active).

As for `Cc1ccc(S(=O)(=O)N(C(=O)c2ccncc2)c2ccc(OC(=O)c3ccncc3)c3ccccc23)cc1`, the inhibition was 26.1% (inactive).

For `O=C(N/N=C/c1cc(Cl)ccc1O)c1ccc(Br)cc1`, the inhibition is 54.1% (active).

For `O=C(Nc1cccc(O)c1)c1noc2c1CCc1ccccc1-2`, the inhibition is 87% (active).

Consider `O=C(CSc1ncn[nH]1)NC12CC3CC(CC(C3)C1)C2`, for which the inhibition is 19.1% (inactive).

`Cc1cccc2sc(N(CCCN(C)C)C(=O)c3sc4ccccc4c3Cl)nc12`: the inhibition was 63.2% (active).

`CC1CCCN(c2nc(NCc3ccco3)nc(N)c2[N+](=O)[O-])C1` (centres undefined): the inhibition is 62% (active).

As to `COc1ccc(/C=N/OC(=O)Nc2ccccc2)cc1[N+](=O)[O-]`, the inhibition is 32.5% (inactive).

On to `Nc1nc(NCc2ccco2)nc(N2CCCCCC2)c1[N+](=O)[O-]`, for which the inhibition is 62.4% (active).

Regarding `Cc1ccc(/C=N/NC(=O)c2ccc3nc[nH]c3c2)o1`, the inhibition was 47.4% (inactive).

Regarding `Cn1cc(S(=O)(=O)N2CCN(c3cccc(C(F)(F)F)c3)CC2)c(=O)n(C)c1=O`, the inhibition was 33.4% (inactive).

In the case of `O=S(=O)(CC(CN1CCCCC1)N1CCCCC1)c1ccc2ccccc2c1` (centres undefined), the inhibition is 59.8% (active).

For `O=C(Nc1nc(-c2ccncc2)cs1)c1ccc(S(=O)(=O)N2CCOCC2)cc1`, the inhibition was 39.9% (inactive).

Turning to `O=C(N/N=C/c1cccc(F)c1)c1c(O)c2ccccc2[nH]c1=O`, the inhibition was 38.5% (inactive).

`O=C(COC(=O)CCC1CCCCC1)Nc1ccc(OC(F)F)cc1`: the inhibition was 23.5% (inactive).

Regarding `CCn1c2ccccc2c2cc(NC(=O)c3ccc(C)c([N+](=O)[O-])c3)ccc21`, the inhibition was 45.8% (inactive).

`COc1cccc(CNc2ccc3c(c2)CCC3)c1`: the inhibition was 30.4% (inactive).

Turning to `Cc1cccc(/C(N)=N/OC(=O)c2cccc3ccccc23)c1`, the inhibition is 52.9% (active).

`CCc1ccc(OCC(=O)Nc2ccc(CN3CCCCC3)cc2)cc1`: the inhibition was 55.1% (active).

For `COc1ccc(C2=C/C(=C/c3cccnc3)C(=O)O2)cc1OC`, the inhibition is 28.8% (inactive).

As for `O=C(COC(=O)c1cccs1)Nc1nc(-c2ccccc2)cs1`, the inhibition was 48.2% (inactive).

Take `CCCSc1ccc2nc(-c3ccccc3)cn2c1`: the inhibition is 88.8% (active).

For `COC(=O)Nc1nc(C)c(C(=O)c2ccccc2)s1`, the inhibition is 47.8% (inactive).

With `Cc1ccc(C(C)C)cc1OCCN1CCCC1`, the inhibition was 54.6% (active).

Take `CCOc1ccc(CNC(=O)c2cc3oc4ccccc4c3n2C)cc1`: the inhibition was 32.7% (inactive).

In the case of `CCOc1ccccc1NC(=O)/C=C/C(N)=O`, the inhibition is 59.4% (active).

Take `CCOC(=O)/C(=C/c1ccc(OC(=O)c2ccccc2)cc1)C(C)=O`: the inhibition was 59.9% (active).

For `CCCCNC1CCS(=O)(=O)C1` (centres undefined), the inhibition is 37.9% (inactive).

With `O=C(NN1C(=O)c2cc(Br)ccc2NC1c1cc(Br)cc(Br)c1O)c1ccncc1` (centres undefined), the inhibition is 76.2% (active).

With `CCc1cccc2c(C(=O)CSc3nncn3-c3ccc(OC)cc3)c[nH]c12`, the inhibition is 38.1% (inactive).

With `COc1cc(/C=C2\SC(=Nc3ccc(F)cc3)N(c3ccc(F)cc3)C2=O)ccc1OCC(=O)O`, the inhibition is 31.9% (inactive).

Turning to `COc1cc(/C=N/n2cnnc2)ccc1OCc1ccc(C)cc1`, the inhibition was 48.5% (inactive).

With `CCOC(=O)c1ccc(NC(=O)CC2Sc3ncnn3C2=O)cc1` (centres undefined), the inhibition is 64.7% (active).

For `Cc1ccc(-c2csc3ncnc(Oc4cccc5ccc(C)nc45)c23)cc1`, the inhibition was 63% (active).

Consider `CCOc1nnc(C)c2c(C)n(-c3cccc(Cl)c3)nc12`, for which the inhibition was 28.1% (inactive).

Take `Cc1ccc2cc3cc(C(=O)NCCCN4CCc5ccccc5C4)oc3nc2c1`: the inhibition is 35% (inactive).

As to `COc1cc(CNC2CCCCCCC2)cc(Br)c1OCC#N`, the inhibition was 32.9% (inactive).

For the compound `COc1ccc(/C=C/C(=O)Nc2ccc3c(c2)CCC3)cc1OC`, the inhibition was 86.2% (active).

Take `CSc1ccc2c(c1)N(CCC1CCCCN1C)c1ccccc1S2` (centres undefined): the inhibition is 81.8% (active).

Regarding `O=C(Nc1ccc(F)cc1)c1cccnc1N1CCCCC1`, the inhibition was 43.2% (inactive).

Take `Cc1cccc(N/C=C/C(=C(C#N)C#N)N(C)C)c1`: the inhibition is 38.1% (inactive).

For `Cc1cccc(OCCCSc2nc3ccc(C)cc3[nH]2)c1`, the inhibition was 83.2% (active).

Take `O=C(c1ccc(F)cc1)c1cn(Cc2ccc(F)cc2)c2cc3c(cc2c1=O)OCCO3`: the inhibition is 44.1% (inactive).

Take `O=C1CC(c2ccccc2Cl)CC(O)=C1C=Nc1ccccc1` (centres undefined): the inhibition is 61.9% (active).

Regarding `CCCCCCOc1ccc(N2C(=O)CC(N3CCC(C(=O)OCC)CC3)C2=O)cc1` (centres undefined), the inhibition is 45.4% (inactive).

Consider `CC(C)C(=O)N(Cc1ccccc1)c1ccccn1`, for which the inhibition is 21.7% (inactive).

Take `CN(C)c1ccc(NC(=O)COC(=O)c2cc(Cl)ccc2[N+](=O)[O-])cc1`: the inhibition is 68% (active).

On to `CC(=O)C1=C(O)C(=O)N(CCC(=O)O)C1c1ccc(Cl)cc1Cl` (centres undefined), for which the inhibition was 35.7% (inactive).

Regarding `Clc1ccc(Cn2c(/C=C/c3ccco3)nc3ccccc32)cc1`, the inhibition is 46.5% (inactive).

Regarding `Cn1nc(-c2ccccc2)c(-c2nc(-c3ccc(Cl)cc3)no2)c1Cl`, the inhibition is 33.6% (inactive).

For `COc1ccc(CNCC(O)(c2ccccc2)c2ccc(Cl)cc2)cc1` (centres undefined), the inhibition was 60% (active).

Turning to `O=C(/C=C/c1ccccc1Cl)c1ccc[nH]1`, the inhibition was 67.8% (active).

Take `COCCn1c(SCC(=O)NC(=O)NC(C)(C)C)nc2ccccc21`: the inhibition is 40.6% (inactive).

Consider `Cc1ccc(-c2cc(NC(=O)CSc3n[nH]c(N)n3)n(-c3ccccc3)n2)cc1`, for which the inhibition was 21.9% (inactive).

Turning to `C#C[C@]1(O)CC[C@H]2[C@@H]3CCC4=C(CCC(=O)C4)[C@H]3CC[C@@]21C`, the inhibition was 61.3% (active).

On to `C=CCNCCOCCSc1ccc(Cl)cc1`, for which the inhibition is 42.4% (inactive).

As for `Cc1ccc(Nc2nnc(SCC(=O)Nc3ccc(S(=O)(=O)N4CCOCC4)cc3)s2)cc1`, the inhibition was 36% (inactive).

For `CCN(CC)S(=O)(=O)c1cccc(C(=O)Oc2cccc(NC(=O)c3cccs3)c2)c1`, the inhibition is 35.9% (inactive).

In the case of `O=C(Cc1coc2cc3c(cc12)CCC3)NCC1(N2CCCCC2)CCCCC1`, the inhibition was 45% (inactive).

Consider `N#CC(C#N)=C1C=CC=CN1/C(=C\c1ccccc1Cl)C(=O)c1ccccc1`, for which the inhibition is 17.6% (inactive).

As for `O=C1c2ccsc2SCCN1Cc1c(Cl)cccc1Cl`, the inhibition is 56.2% (active).

On to `Clc1ccc(C2=NNC(=NCc3ccc4c(c3)OCO4)SC2)cc1`, for which the inhibition was 33.4% (inactive).

Turning to `CS(=O)(=O)n1nc(-c2ccc(Cl)cc2)nc1SCc1ccccc1`, the inhibition was 48% (inactive).

Turning to `CC(C)NCCOCCOc1ccc(Cl)cc1Br`, the inhibition was 39.3% (inactive).

In the case of `Cc1ccc(C(C[N+](=O)[O-])c2c(N)n(C)c(=O)n(C)c2=O)cc1` (centres undefined), the inhibition was 98.2% (active).

With `O=C(CN1CCOCC1)Nc1ccccc1Sc1ccc(Cl)cc1`, the inhibition is 28.6% (inactive).

Consider `COc1cc(C=O)ccc1Oc1nnnn1-c1ccccc1`, for which the inhibition was 52.9% (active).

On to `CC1=NN(c2ccc(C)cc2C)C(=O)C1C(c1cccc(O)c1)C1C(=O)N(c2ccc(C)cc2C)N=C1C` (centres undefined), for which the inhibition is 43.8% (inactive).

Regarding `Cc1ccc(C(C[N+](=O)[O-])c2c(C)[nH]n(-c3ccccc3)c2=O)cc1` (centres undefined), the inhibition was 82.5% (active).

On to `O=C(COc1ccc(Cl)cc1)Nc1ccc2c(c1)CCC2`, for which the inhibition was 71.5% (active).

As for `Cc1c(C(=O)N2CCOCC2)[nH]c2ccc(OCc3ccccc3)cc12`, the inhibition is 42.6% (inactive).

For `CSc1ccccc1NC(=O)Nc1ccccc1Cl`, the inhibition was 49.8% (inactive).

On to `Cc1cc(C)n(C(C[N+](=O)[O-])c2ccc(Cl)cc2)n1` (centres undefined), for which the inhibition is 99.2% (active).
